# What was measured:
# Assay type in all cases: functional
# [1] = test system: Plasmodium falciparum; test: GSK_TCMDC: Inhibition of Plasmodium falciparum 3D7 in whole red blood cells, using parasite LDH activity as an index of growth. Test compounds present at 2uM
# [2] = test system: Plasmodium falciparum; test: GSK_TCMDC: Inhibition of Plasmodium falciparum Dd2 in whole red blood cells, using parasite LDH activity as an index of growth. Test compounds present at 2uM
# [3] = test system: HepG2; test: GSK_TCMDC: Percent inhibition of human HepG2 cell line. Test compounds present at 10uM.
SMILES,Inhibition [1],Inhibition [2],Inhibition [3]
FC(F)(F)c1ccc2[nH]c(-c3ccc(-c4ccc(CN5CCN(c6ccncc6)CC5)cc4)s3)nc2c1.O=C(O)C(F)(F)F,100%,50%,97%
O=C(Cn1cc(C(F)(F)F)cc(Cl)c1=O)N1CCN(S(=O)(=O)c2ccc(Cl)cc2)CC1,99%,69%,14%
CCCCNc1nccc2ccc(-c3ccncc3)cc12,93%,1%,6%
COc1ccc(C(=O)Nc2cc(Br)c3c(c2)CNCC3)cc1Br.Cl,97%,8%,25%
COc1cc(F)c2ncc(Cl)c([C@H](O)CN3CCC(NCc4cc5c(cn4)OCCO5)CC3)c2c1.Cl,100%,49%,10%
CCN(CC)c1nc(Nc2cc(C)ccc2C)nc(Nc2ccccc2O)n1,100%,99%,0%
O=C(/C=C/c1ccccc1O)NCCCCCN1CCC(c2c[nH]c3ccccc23)CC1,95%,1%,7%
CC(Sc1nnc(-c2cccs2)[nH]1)C(=O)c1c[nH]c2ccccc12 (stereo not drawn),94%,58%,0%
O=C(N[C@@H](Cc1ccccc1)C(=O)O)c1cc(-c2ccc(F)cc2)no1.O=C(N[C@@H](Cc1ccccc1)C(=O)O)c1conc1-c1ccc(F)cc1,96%,49%,0%
Cc1ccc([N+](=O)[O-])cc1NC(=O)N(CC(O)c1ccccc1)C1CCCCC1 (stereo not drawn),100%,98%,11%
CC(C)CCN1CCCN(Cc2ccc(C(=O)Nc3ccc(C(C)(C)C)cc3)cc2)CC1.O=C(O)C(F)(F)F,92%,12%,49%
COc1cc2c(cc1N1CCN(C)CC1)N(C(=O)Nc1ccc(-c3ccncc3)c(Cl)c1Cl)CC2,100%,4%,10%
CO/C(=C\C=C\c1cc2cc(Cl)c(Cl)cc2[nH]1)C(=O)NC1CCN(CCNc2ccccc2)CC1,100%,98%,60%
O=C(NCCN1CCC(NC(=O)c2ccc(-c3ccccn3)s2)CC1)c1cccc(C(F)(F)F)c1.O=C(O)C(F)(F)F,97%,24%,4%
COC(=O)[C@@H](NC(=O)[C@H](Cc1ccc(OC)c(OC)c1)Nc1ccc(C#N)c2ccccc12)c1ccc(O)cc1.O=C(O)C(F)(F)F,100%,100%,6%
COc1cc(CNCCCNc2nc(=O)c3sccc3[nH]2)c2[nH]cc(Cl)c2c1.CS(=O)(=O)O,96%,0%,29%
Cc1nc(O)c2c(ccc3ccc(CNc4ccc(C(=O)N[C@@H](CCC(=O)O)C(=O)O)cc4)cc32)n1,89%,95%,32%
COc1ccc(Nc2nc(NCc3cccc(NS(C)(=O)=O)c3)cc(-c3ccc(OC)cc3)n2)cc1,84%,5%,0%
CN1CCCN(Cc2ccc(-c3ccc(NC(=O)c4cccc(Cl)c4)cc3)cc2)CC1.O=C(O)C(F)(F)F,95%,64%,55%
Cc1[nH]c(C)c(-c2ccc(OCCCc3ccccn3)cc2)c(=O)c1Br.Cl,98%,97%,0%
O=C(NC1CCN(Cc2ccccc2)CC1)c1ccc(-c2nc3cc(Cl)c(F)cc3[nH]2)s1,100%,99%,28%

SMILES,Inhibition [1],Inhibition [2],Inhibition [3]
Cc1nc(C)c(-c2ccc(S(=O)(=O)c3ccc(Cl)cc3)cc2)c(O)c1Cl,98%,96%,0%
CN(C)Cc1cccc(-c2ccc(Nc3nccc(NCC(O)c4ccccc4)n3)cc2)c1 (stereo not drawn),100%,77%,75%
COc1cc2nc(-c3ccccc3)nc(N3CCN(CC(=O)N4CCCC4)CC3)c2cc1OC,84%,70%,7%
CCOC(=O)c1nc(-c2cccnc2)[nH]c1NC(=S)NCc1ccccc1,100%,100%,10%
CCCc1ccc(S(=O)(=O)NC2CCN(C(=O)Nc3ccc(I)cc3)CC2)cc1,97%,0%,8%
CCN1CCCC(CNC(=O)/C(=C/C=C/c2cc3cc(Cl)c(Cl)cc3[nH]2)OC)C1 (stereo not drawn),93%,89%,33%
CN(C)C=Nc1ccc(OCCCCCCOc2ccc(N=CN(C)C)cc2)cc1.Cc1ccc(S(=O)(=O)O)cc1,100%,94%,26%
O=C1Nc2cccc3c2C1(CCCCCN1CCC(c2c[nH]c4ccncc24)CC1)CCC3 (stereo not drawn),95%,3%,8%
O=C(/C=C/c1ccc(Cl)c(Cl)c1)NCCCCCCN1CCN(C(=O)Nc2ccc(F)c(Cl)c2)CC1,86%,2%,40%
N=C(N)Nc1nc(-c2cccc(NC(=O)NCc3ccc(OC(F)(F)F)cc3)c2)cs1,100%,26%,0%
Cc1cc(N[C@@H](Cc2ccccc2)C(=O)NCc2cccc(F)c2)nc(NCc2ccccc2C)n1.O=C(O)C(F)(F)F,100%,75%,6%
CCCCCCCCNCc1c(O)ccc2ccccc12.Cl,99%,94%,0%
COc1ccc(C2SCC(=O)N2CCc2ccc(OC)c(OC)c2)cc1 (stereo not drawn),96%,2%,19%
Cc1cccc(-c2nn(-c3ccccc3)cc2C(=O)Nc2nnc(C)o2)c1,84%,63%,38%
CCn1c(-c2nonc2N)nc2c(-c3cccc(NC(=O)Nc4cccc(C(F)(F)F)c4)c3)ncc(OCCCN)c21.O=C(O)C(F)(F)F,95%,70%,21%
CCC[C@@H]([C@@H](CC1CCC(C)CC1)C(=O)N[C@@H](CO)C(=O)Nc1nccs1)N(O)C=O (stereo partly drawn),100%,84%,0%
CCOC(=O)C1=C(C)NC2=C(C(=O)CC(C)(C)C2)C1c1ccc(Cl)cc1 (stereo not drawn),96%,84%,4%
COCCOc1cccc(CN2CCC(c3cc4nc(C)cc(C(F)(F)F)n4n3)C2)c1.O=C(O)CC(O)(CC(=O)O)C(=O)O (stereo not drawn),85%,74%,25%
NC(=O)c1cccc(C(=O)Nc2cccc(-c3ccc(-c4nc5ccccc5[nH]4)s3)c2)c1,95%,69%,37%
CC(C)(C)c1ccc(CN2CCCCC(NC(=O)c3cc(-c4cccc(F)c4)cs3)C2)cc1.O=C(O)C(F)(F)F (stereo not drawn),98%,84%,8%
C=CCc1cc(SC)ccc1Oc1ccc(N)cc1.Cl,96%,2%,12%

SMILES,Inhibition [1],Inhibition [2],Inhibition [3]
CS(=O)(=O)c1cccc2sc(N3CCN(C(=O)c4ccc([N+](=O)[O-])o4)CC3)nc12,84%,61%,0%
O=C(Nc1cccc(CN2CCCN(Cc3ccc(O)cc3)CC2)c1)c1cccc(Cl)c1.O=C(O)C(F)(F)F,96%,41%,10%
COc1ccc(C2CC(c3cccs3)=NN2C(=O)CNc2ccccc2F)cc1OC (stereo not drawn),87%,45%,11%
Cc1ccc(-c2noc(=O)n2CC(=O)Nc2ccccc2-c2ccccc2)cc1,100%,86%,0%
CCN(CC)/C(=N/C(=N)Nc1ccc(C)cc1)NCCCCCCN/C(=N\C(=N)Nc1ccc(C)cc1)N(CC)CC,97%,98%,10%
CC(C)CCCC(C)(C)NC[C@@H](O)[C@H](Cc1ccccc1)NC(=O)c1cc(NC(C)C)cc(N2CCCCS2(=O)=O)c1F.O=CO,98%,99%,11%
O=C(/C=C/c1ccc(Cl)c(Cl)c1)NCCCCCN1CCCC(CNC(=O)/C=C/c2ccccc2)C1 (stereo not drawn),98%,6%,37%
Oc1c(CN2CCCC(C(F)(F)F)C2)cc(Cl)c2ccccc12 (stereo not drawn),94%,53%,23%
CCN(CC)CCCC(C)N/C(=N\c1ccccc1Br)Nc1ccc(C#N)cc1O (stereo not drawn),89%,0%,4%
CCOc1ccc(C2CCN(CCN3CCC(NC(=O)c4ccc(-c5ccc(C(F)(F)F)cc5)cc4)CC3)CC2)c(OCC2CC2)c1,99%,65%,13%
N#Cc1ccc(-c2cnc3ccc(NCCc4cccnc4)nn23)cc1,99%,81%,27%
CN(C)/C(=N/C(=N)Nc1ccc(Cl)cc1)NCCCCCCN/C(=N\C(=N)Nc1ccc(Cl)cc1)N(C)C,97%,98%,11%
CC(C)(C)CN1C(=O)C(c2ccccc2)(c2ccccc2)N=C1N.O=CO,98%,94%,32%
Nc1nc(N)c2c(ccn2Cc2cc3c(cc2Cl)OCO3)n1,98%,11%,67%
O=C(Nc1ccc(CN2CCCCC2)cc1)c1ccc(COc2ccc([N+](=O)[O-])cc2)o1,86%,0%,12%
O=C(O)c1cccnc1Sc1ccc(Cl)cc1,100%,4%,5%
CC(Cc1ccc(OCCN2CCN(c3ccccc3)CC2)cc1)NCC(O)c1cccc(Cl)c1F.Cl (stereo not drawn),92%,56%,40%
Cc1cccc2nc(-c3ccc(-c4ccc(NC(=O)NC5CC5c5ccccc5)cc4)cc3)[nH]c12 (stereo not drawn),96%,3%,28%
Cc1cc(N[C@@H](CC(C)C)C(=O)NC2CCCC2)nc(NCc2ccccc2C)n1.O=C(O)C(F)(F)F,98%,44%,2%

# Source: ChEMBL document CHEMBL1157539, “Thousands of chemical starting points for antimalarial lead identification” (Nature, 2010)
